A number with no mark means an inactive call. Active and inactive are the calls of the source. Calls follow the shape of the dose curve; as a rule, active = well fitted inhibition curve with a large enough effect; inconclusive = small, poorly fitted or top-dose-only effect; inactive = flat fitted curve, though single readings scatter.
These compounds were tested against Luciferin 4-monooxygenase (Photinus pyralis) (UniProt P08659) (assay: Primary firefly luciferase (FLuc) qHTS assay for identification of artifact compounds. (AID 1845220; also: nearly all actives have a fitted effect of over 60% in size;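 as to activity change, negative = inhibition: plate controls were DMSO vehicle for no effect and no enzyme for full effect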)). Settings: purified firefly luciferase, luminescence, 5 min; series mostly up to 54.1 µM; activity change, negative = inhibition: at the top concentration.
Outline: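 qHTS, 15 min compound preincubation with substrate (10 uM luciferin, 10 uM ATP) at RT, then 10 nM FLuc; 5 min; luminescence; % inhibition vs no-enzyme/DMSO controls, 4-parameter Hill fit.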
C[C@@H]1O[C@@H](O[C@@H]2\C=C/C=C\C=C/C=C\C[C@H](C)OC(=O)/C=C\[C@H]3O[C@@H]3C[C@H](O)C[C@]3(O)C[C@@H](O)[C@@H](C(=O)O)[C@H](C2)O3)[C@H](O)[C@H](N)[C@@H]1O was tested, and the “activity change, negative = inhibition” value was 4.34%. For C[C@H]1CC[C@@]2(OC1)O[C@H]1CC3C4CC[C@H]5C[C@@H](O[C@@H]6O[C@H](CO)[C@H](O[C@@H]7O[C@H](CO)[C@@H](O)[C@H](O[C@@H]8OC[C@@H](O)[C@H](O)[C@H]8O)[C@H]7O[C@@H]7O[C@H](CO)[C@@H](O)[C@H](O)[C@H]7O)[C@H](O)[C@H]6O)[C@H](O)C[C@]5(C)C4=CC(=O)[C@]3(C)[C@H]1[C@@H]2C (stereo partly drawn), the activity change, negative = inhibition was 4.7% [at 11.6 µM]. O=C(/C=C/c1ccc(O)cc1)OCC1OC(O)C(OC2OC(CO)C(O)C(O)C2O)C(O)C1O (stereo not drawn) was tested, and the “outcome” value was “inactive [at 25.7 µM]”. With C=C(COC(=O)CC(C)C)C1Cc2cc(C(C)=O)ccc2O1 (stereo not drawn) the “activity change, negative = inhibition” value was 2.13%. For COc1cn(-c2ccc(-n3cccn3)cc2F)nc(-c2ccnn2-c2ccccc2)c1=O, the “outcome” value was “inactive”. C=CC(C)(C)C12Nc3c(ccc4c3OC(C)(C)C=C4)C1(O)CC1C(=O)N3CCCC3C(=O)N12 (stereo not drawn) was tested, and the “activity change, negative = inhibition” value was -0.484% [at 25.7 µM]. For C[C@@H]1C[C@@H](O)[C@@]23CO[C@]2(CO)CCC[C@@H]3[C@@]12C[C@@H](c1ccoc1)OC2=O, the “outcome” value was “inactive”. In the case of CC1=C(CCC(C)O[C@@H]2O[C@H](CO)[C@@H](O)[C@H](O)[C@H]2O)C(C)(C)CC(O)C1 (stereo partly drawn), the “activity change, negative = inhibition” value is reported as 2.26%. For OC[C@H]1O[C@@H](OCCc2ccccc2)[C@H](O)[C@@H](O)[C@@H]1O, the “activity change, negative = inhibition” value was 1.53%. For Nc1ncnc2c1c(COc1cccc(Cl)c1)nn2C1CCOCC1, the “outcome” value was “inactive”. In the case of C=C(C)C1Cc2c(ccc3c2OCC(c2ccc(O)cc2O)C3)O1 (stereo not drawn), the “activity change, negative = inhibition” value is reported as -9.21%. With CC(C)=C1CC2C(CCC2(C)O)C(C)(O)CC1=O (stereo not drawn) the “activity change, negative = inhibition” value was 2.57%. C/C=C1/C[N+](C)([O-])C2Cc3c([nH]c4ccccc34)C(=O)CC1C2C(=O)OC (stereo not drawn) was tested, and the “outcome” value was “inactive”. In the case of C=C1C[C@]23C[C@H]1CC[C@H]2[C@]1(C)CC[C@H](O)[C@@](C)(C(=O)O)[C@H]1[C@@H]3C(=O)O, the “activity change, negative = inhibition” value is reported as -12.1%. For CC1=C2CC(=O)C(C)CC/C=C(\C)CC2OC1=O (stereo not drawn), the “activity change, negative = inhibition” value was -6.07%. For CC(=O)OCC1OC(OC2COC(OC3COC(OC4C(OC5C(CO)OC(OC6CCC7(C)C(CCC8(C)C7CC=C7C9CC(C)(C)CCC9(C(=O)OC9OC(CO)C(O)C(O)C9OC9OCC(OC%10OCC(O)(CO)C%10O)C(O)C9O)C(O)CC78C)C6(C)C)C(O)C5O)OCC(O)C4O)C(O)C3O)C(O)C2O)C(OC(=O)/C=C/c2ccccc2)C(O)C1OC(C)=O (stereo not drawn), the activity change, negative = inhibition was 4.52% [at 6.45 µM]. In the case of C/C=C/C=C/C(=O)OC1CC/C=C/C(O)C(O)C(CCC)OC1=O (stereo not drawn), the “activity change, negative = inhibition” value is reported as -5.09%. C=C1C2CCC3C(CCC4[C@@]3(C)CCC[C@@]4(C)C(=O)O)(C2)[C@@H]1OC(=O)/C(C)=C\C (stereo partly drawn) was tested, and the “outcome” value was “inactive [at 25.7 µM]”. With C[C@@]1(O)[C@H](O)[C@@H](CO)O[C@H]1n1cnc2c(=O)[nH]c(N)nc21 the “outcome” value was “inactive”. With COC(=O)C1=CO[C@@H](O[C@@H]2O[C@H](CO)[C@@H](O)[C@H](O)[C@H]2O)[C@H]2[C@@H]1C=C[C@]21C=C([C@H](C)OC(=O)/C=C/c2ccc(O[C@@H]3O[C@H](CO)[C@@H](O)[C@H](O)[C@H]3O)cc2)C(=O)O1 the “outcome” value was “inactive [at 25.7 µM]”. For CC1=C2C[C@@]3(C)C(CCC[C@@H]3C)C(O)C2(O)OC1=O (stereo partly drawn), the “activity change, negative = inhibition” value was -6.13%. With OC[C@H]1O[C@@H](O[C@H]2[C@H](O)[C@@H](CO)O[C@@H](OCc3ccccc3)[C@@H]2O[C@@H]2OC[C@](O)(CO)[C@H]2O)[C@H](O)[C@@H](O)[C@@H]1O the “outcome” value was “inactive [at 25.7 µM]”. With CC(C)(CC(=O)N1CCCC1)NCC(=O)N1C[C@@H](F)C[C@H]1C#N the “activity change, negative = inhibition” value was 1.76%. CC(C)=C1C[C@@]2(C)C(=CC1=O)CC[C@@H](O)[C@@H]2C was tested, and the “activity change, negative = inhibition” value was -2.71%. For CC(C)CC[C@@H](O)[C@](C)(O)[C@H]1CC[C@@]2(O)C3=CC(=O)[C@@H]4C[C@@H](O)[C@@H](O)C[C@]4(C)[C@H]3CC[C@]12C, the “outcome” value was “inactive”. In the case of C=C1C(OC(C)=O)CCC2(C)CCC(C(C)(C)O)CC12 (stereo not drawn), the “outcome” value is reported as “inactive”. With CSC(=O)OCC1=C[C@@H]2OC(=O)C3=CO[C@@H](O[C@@H]4O[C@H](CO)[C@@H](O)[C@H](O)[C@H]4O)[C@H]1[C@@H]32 the “outcome” value was “inactive [at 25.7 µM]”. For COc1cc(C(=O)OC[C@H]2O[C@@H](OC(C)(C)C(=O)O)[C@H](O)[C@@H](O)[C@@H]2O)cc(OC)c1O, the “activity change, negative = inhibition” value was 2.66% [at 25.7 µM].

— PubChem BioAssay (NCATS)
